According to PubChem BioAssay:
Inconclusive results are not listed. The source made the active and inactive calls.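 How the source made its calls, unless noted: active means viability at or below 30% in both replicate assays; inconclusive means viability at or below 30% in just one of the two assays; inactive means the rest.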

What was measured:
[1] = reducers of endogenous Her2 protein level, primary screen, SKBR3 breast tumor cells, AlphaScreen, ATP viability (AID 461;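 active means Her2 level under about 52% in both replicate screens, with viability over 70% of control, limit read from the data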;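 on Her2 level: lower value means less Her2 protein in the cells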;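 on viability: percent of carrier control wells set as 100% viability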); settings: 18-24 h, measured here: SKBR3 viability, ATP luminescence, at 10 µM
[2] = molecular target: Receptor tyrosine-protein kinase erbB-2 (Homo sapiens) (UniProt P04626); assay: as above; settings: 18-24 h, at 10 µM, stronger effect = lower value
Sequence of Receptor tyrosine-protein kinase erbB-2 (Homo sapiens) (P04626 whole entry, looked up): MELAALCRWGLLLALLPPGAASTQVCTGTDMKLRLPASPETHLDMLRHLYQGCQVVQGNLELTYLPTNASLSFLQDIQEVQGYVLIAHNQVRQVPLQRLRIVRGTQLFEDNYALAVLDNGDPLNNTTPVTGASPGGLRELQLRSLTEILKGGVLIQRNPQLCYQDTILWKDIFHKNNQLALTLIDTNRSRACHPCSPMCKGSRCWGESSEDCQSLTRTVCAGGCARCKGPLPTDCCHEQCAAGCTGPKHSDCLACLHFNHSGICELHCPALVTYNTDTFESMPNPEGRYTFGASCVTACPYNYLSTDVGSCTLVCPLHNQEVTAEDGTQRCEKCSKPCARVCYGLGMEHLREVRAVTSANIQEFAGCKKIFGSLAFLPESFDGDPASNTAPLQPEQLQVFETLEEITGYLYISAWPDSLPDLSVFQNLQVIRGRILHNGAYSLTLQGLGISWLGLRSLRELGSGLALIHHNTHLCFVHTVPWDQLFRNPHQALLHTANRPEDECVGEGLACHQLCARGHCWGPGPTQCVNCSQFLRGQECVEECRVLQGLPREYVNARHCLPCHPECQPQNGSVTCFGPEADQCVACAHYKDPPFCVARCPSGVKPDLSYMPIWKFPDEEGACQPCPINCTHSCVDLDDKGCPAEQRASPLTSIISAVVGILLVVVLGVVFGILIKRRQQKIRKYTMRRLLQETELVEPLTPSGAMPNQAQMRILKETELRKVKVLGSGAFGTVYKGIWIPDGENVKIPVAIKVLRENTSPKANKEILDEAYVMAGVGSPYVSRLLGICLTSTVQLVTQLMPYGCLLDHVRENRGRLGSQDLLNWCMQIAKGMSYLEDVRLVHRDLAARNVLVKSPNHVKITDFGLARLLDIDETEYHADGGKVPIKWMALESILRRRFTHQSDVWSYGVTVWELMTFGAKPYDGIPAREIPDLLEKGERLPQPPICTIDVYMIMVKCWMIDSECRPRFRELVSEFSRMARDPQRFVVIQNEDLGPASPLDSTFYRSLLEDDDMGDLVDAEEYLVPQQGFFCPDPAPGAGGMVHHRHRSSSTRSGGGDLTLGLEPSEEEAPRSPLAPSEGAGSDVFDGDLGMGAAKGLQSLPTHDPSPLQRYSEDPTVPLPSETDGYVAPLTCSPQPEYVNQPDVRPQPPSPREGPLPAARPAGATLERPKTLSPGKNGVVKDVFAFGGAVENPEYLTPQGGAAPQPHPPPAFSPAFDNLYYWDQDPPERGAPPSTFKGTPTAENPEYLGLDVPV

[3] = SK-BR-3 cell growth inhibitors, pilot screen, 24 h, human (AID 572;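 active means viability at or below 10% of carrier control in both of two separate runs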;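 further: compound exposure lasted between 18 and 24 h rather than exactly 24 h; 100% = carrier-treated control wells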); settings: SK-BR-3 viability, CellTiter-Glo luminescence, at 10 µM, stronger effect = lower value
[4] = HUVEC growth inhibition – cell-based, human, primary screen (AID 575); settings: HUVEC proliferation, CellTiter-Glo luminescence, 72 h; at 10 µM; stronger effect = lower value;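 further: 100% = median of untreated cell wells with 0.1% DMSO on each plate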
[5] = growth inhibitors of H69AR lung tumor, primary screen, human, duplicate replicates (AID 580;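 active means viability at or under a set limit in both replicates, limit being median viability minus 3 SD, cut at about 48% in these data, passing the limit was not always enough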;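 further: 100% = mean luminescence of untreated wells and 0% = no signal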); settings: H69AR lung tumor cells viability, ATP luminescence, 72 h; at 10 µM; stronger effect = lower value
[6] = reversal of MRP1-mediated doxorubicin resistance, pilot screen, H69AR cells, doxorubicin co-treatment (AID 601;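 active means viability loss from added drug above about 55%, and viability with drug at most 40%, in both replicates, limit read from the data, passing the limit was not always enough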); settings: CellTiter-Glo, 72 h, at 10 µM; for differential viability (reversal): stronger effect = higher value
[7] = 384-well plate pilot, post-Golgi transport modulator project, inhibition of yeast transport mutant growth (AID 636; in the data active means inhibition above about 31%); settings: absorbance 615 nm, about 18 h, stronger effect = higher value
[8] = growth suppression of yeast trafficking mutant, preliminary HTS, modulators of trafficking downstream of Golgi apparatus project, 1536-format plate, OD 615 nm (AID 637; in the data active means inhibition above about 30%); settings: yeast transport mutant growth, absorbance 615 nm, 18 h; stronger effect = higher value
[9] = OD615 S. cerevisiae growth inhibition, permissive medium, pilot counter-assay, permissive growth control for S. cerevisiae lifespan shortening project (AID 705;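 active means growth inhibition above 25% in both replicates, a cutoff set 3 SD above the mean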); settings: OD615, 24 h, at 10 µM, stronger effect = higher value
[10] = Restrictive medium S. cerevisiae growth inhibition, OD615, pilot screen of yeast lifespan reduction project, restrictive growth control (AID 706;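 active means growth inhibition above a set limit, 3 SD over mean compound inhibition, in both replicates, cut at about 43% in these data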;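 further: modified DeaD lifespan yeast strain shifted to restrictive glucose medium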); settings: OD615, 48 h, at 10 µM, stronger effect = higher value
[11] = viability gain of MRP-1-high H69AR cells under doxorubicin, pilot screen, MRP-1 activator project, CellTiter-Glo, duplicate (AID 807;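 active means viability increase at or above a cutoff of the median across tested compounds plus 3 SD, cut at about 8.5% in these data, passing the limit was not always enough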;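 further: compound pretreatment 18-22 h then 72 h combined with doxorubicin; 0% = doxorubicin alone and 100% = vehicle without doxorubicin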); settings: H69AR viability with doxorubicin, CellTiter-Glo luminescence; at 10 µM; stronger effect = higher value
[12] = growth suppression of beta-catenin knockout HCT116, pilot screen, human colon tumor cells (AID 823;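 active means cell viability at or below a set limit in both duplicate runs, the limit being the all-compound median minus 4 SD, cut at about 23% in these data, passing the limit was not always enough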;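 further: 0% = wells killed by 20 µM Hyamine and 100% = untreated DMSO cell wells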); settings: CellTiter-Glo, 60 h, at 10 µM, stronger effect = lower value
[13] = growth suppression of PTEN-deleted HCT116, pilot screen, cell-based, HCT116 clonal line, CellTiter-Glo (AID 824;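 active means viability at or below 27.92% in each of two runs, the all-compound median minus 4 SD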;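 further: 0% = 20 µM Hyamine control and 100% = vehicle cell control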); settings: 60 h, at 10 µM, stronger effect = lower value
[14] = inhibitors of the yeast RAM network, pilot screen, dse1pr::URA3 reporter, 5-FOA selection (AID 869;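 active means inhibition over a set limit, the all-compound mean plus 3 SD, in both replicate runs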;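 further: 0% = DMSO wells with no growth and 100% = 10 µM 1-NA-PP1 with full growth; RAM network block rescues cells from 5-FOA so hits raise OD615 growth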); settings: S. cerevisiae dse1pr::URA3 5-FOA growth, OD615, 2 d; at 10 µM; stronger effect = higher value; strain carries analog-sensitive mutant Cbk1 kinase
[15] = RAM signaling pathway blockade in yeast – S. cerevisiae, Pdr1DBD-CYC8 efflux-inhibited sensitized strain, primary screen (AID 1298;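 active means RAM network inhibition above 8.4% in each of two replicates, 3 SD over the compound average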;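 further: 0% = DMSO untreated cells without growth and 100% = 10 µM 1-NA-PP1 full growth; higher means more yeast growth rescued from 5-FOA killing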); settings: S. cerevisiae cbk1-as DSE1-URA3 strain, 5-FOA growth OD615, 2 d; at 50 µM; stronger effect = higher value
[16] = H69AR cells + 2 uM doxorubicin, measured here: viability with 2 uM doxorubicin, stronger effect = lower value
[17] = H69AR cells, compound alone cytotoxicity

NC(=O)C1CCN(C(=O)c2cc3n(n2)C(C(F)(F)F)CC(c2ccco2)N3)CC1 (stereo not drawn)
85%: viability [6, 17]
85.8%: viability [6, 16]
inactive: Her2 level [2] 99.5% | viability [3] 84% | viability [4] 104% | viability [5] 85% | differential viability (reversal) ([6]; H69AR cells + 2 uM doxorubicin) -0.83% | inhibition [7] -0.93% | inhibition [8] -4.67% | growth inhibition [9] -7% | growth inhibition [10] -1.27% | viability increase [11] -1.57% | viability [12] 97% | viability [13] 97.4% | inhibition [14] 2.2% | RAM network inhibition [15] 0.98%
84%: viability [1]

NC(=O)CN1C(=O)C(O)(CC(=O)c2ccccc2O)c2ccccc21 (stereo not drawn)
92.5%: viability [1]
91.8%: viability [6, 17]
inactive: Her2 level [2] 95.5% | viability [3] 92.5% | viability [4] 92.1% | viability [5] 91.8% | differential viability (reversal) ([6]; H69AR cells + 2 uM doxorubicin) -5.2% | inhibition [7] -2.67% | inhibition [8] -1.17% | growth inhibition [9] 1.61% | growth inhibition [10] -10.4% | viability increase [11] -2.93% | viability [12] 94.8% | viability [13] 93.9% | inhibition [14] 1.52% | RAM network inhibition [15] 2.98%
97%: viability [6, 16]

CCOC(=O)C(CC)n1nc(C)n2c(cc3sccc32)c1=O (stereo not drawn)
inactive: Her2 level [2] 102% | viability [3] 114% | viability [4] 110% | viability [5] 85.1% | differential viability (reversal) ([6]; H69AR cells + 2 uM doxorubicin) 0.895% | inhibition [7] -5.87% | inhibition [8] 1% | growth inhibition [9] -5.97% | growth inhibition [10] 1.69% | viability increase [11] -2.34% | viability [12] 99.8% | viability [13] 95.2% | inhibition [14] -1.04% | RAM network inhibition [15] 2.14%
84.2%: viability [6, 16]
85.1%: viability [6, 17]
114%: viability [1]

COc1ccc(-n2nnnc2SCC(=O)N2CCOCC2)cc1
93%: viability [1]
88.6%: viability [6, 16]
inactive: Her2 level [2] 92% | viability [3] 93% | viability [4] 83.8% | viability [5] 89.2% | differential viability (reversal) ([6]; H69AR cells + 2 uM doxorubicin) 0.58% | inhibition [7] -4.67% | inhibition [8] -0.5% | growth inhibition [9] -2.94% | growth inhibition [10] -5.96% | viability increase [11] -1.07% | viability [12] 96.2% | viability [13] 98.8% | inhibition [14] 0.85% | RAM network inhibition [15] 3.08%
89.2%: viability [6, 17]

CC(C)OC(=O)c1ccc(OC(=O)c2cccnc2)cc1
inactive: Her2 level [2] 100% | viability [3] 91.5% | viability [4] 102% | viability [5] 106% | differential viability (reversal) ([6]; H69AR cells + 2 uM doxorubicin) 11.3% | inhibition [7] 3.65% | inhibition [8] -3.44% | growth inhibition [9] 2.51% | growth inhibition [10] 12.6% | viability increase [11] -2.98% | viability [12] 92.9% | viability [13] 91.3% | inhibition [14] 2.02% | RAM network inhibition [15] 2.34%
94.6%: viability [6, 16]
91.5%: viability [1]
106%: viability [6, 17]

CN(Cc1ccccc1)S(=O)(=O)c1ccc(S(=O)(=O)N2CCN(CCC#N)CC2)cc1
inactive: Her2 level [2] 116% | viability [3] 91% | viability [4] 92.4% | viability [5] 77.2% | differential viability (reversal) ([6]; H69AR cells + 2 uM doxorubicin) 15.4% | inhibition [7] -4.23% | inhibition [8] -7.17% | growth inhibition [9] -12% | growth inhibition [10] -4.41% | viability increase [11] -8.59% | viability [12] 96.9% | viability [13] 92.3% | inhibition [14] 0.725% | RAM network inhibition [15] 4.91%
91%: viability [1]
77.2%: viability [6, 17]
61.8%: viability [6, 16]

CCOc1ccc2nc(Nc3nc4c(c(=O)[nH]3)CCC4)nc(C)c2c1
97.7%: viability [6, 16]
inactive: Her2 level [2] 99% | viability [3] 99.5% | viability [4] 98.4% | viability [5] 103% | differential viability (reversal) ([6]; H69AR cells + 2 uM doxorubicin) 5.67% | inhibition [7] -4% | inhibition [8] 1.83% | growth inhibition [9] -9.17% | growth inhibition [10] 9.05% | viability increase [11] 0.54% | viability [12] 93.8% | viability [13] 96.4% | inhibition [14] 1.01% | RAM network inhibition [15] 3.45%
103%: viability [6, 17]
99.5%: viability [1]

CCC(C)NC(=O)c1cn(CC)c2ccc(S(=O)(=O)N(C)C)cc2c1=O (stereo not drawn)
87%: viability [1]
78.9%: viability [6, 17]
90.6%: viability [6, 16]
inactive: Her2 level [2] 84% | viability [3] 87% | viability [4] 85.7% | viability [5] 78.9% | differential viability (reversal) ([6]; H69AR cells + 2 uM doxorubicin) -11.6% | inhibition [7] -4.53% | inhibition [8] -2.33% | growth inhibition [9] 2.96% | growth inhibition [10] 14.4% | viability increase [11] -2.73% | viability [12] 92.4% | viability [13] 93.4% | inhibition [14] -0.32% | RAM network inhibition [15] 1.7%

CCOc1ccc(Cn2nnc(C(=O)NCc3ccc(OC)cc3)c2N)cc1
91.6%: viability [6, 16]
89.5%: viability [6, 17]
95%: viability [1]
inactive: Her2 level [2] 102% | viability [3] 95% | viability [4] 74.3% | viability [5] 89.5% | differential viability (reversal) ([6]; H69AR cells + 2 uM doxorubicin) -2.11% | inhibition [7] -4.67% | inhibition [8] -4.33% | growth inhibition [9] -3.91% | growth inhibition [10] -6.16% | viability increase [11] -0.43% | viability [12] 95.8% | viability [13] 94.8% | inhibition [14] 2.19% | RAM network inhibition [15] 4.7%
